High-throughput results from PubChem BioAssay.
Many of the other results were omitted from the sample, so hits are more common in it than they were.
mHTT-CaM PPI inh: mutant huntingtin-calmodulin interaction inhibitors – biochemical, AlphaScreen, primary screen; AID 1671202, 2021; hit rate 3.6% among 190,000; AlphaScreen His-mHTT/GST-CaM binding, luminescence; inhibition, % at 15 µM;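 further: 0% = both proteins with DMSO and 100% = one protein alone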
Pf apPOL inh: Pf-apPOL inhibitors, biochemical, fluorescence | Recombinant Pf-apPOL, molecular beacon fluorescence, 1.5 h | inhibition, % at 10 µM | AID 1794808, 2022 | hit rate 0.25% among 210,000
* = called active by the depositor; . = not tested or not shown. No stated cut-off is given here; in the data, active means inhibition above about 50%; inactive means the rest.

SMILES	mHTT-CaM PPI inh	Pf apPOL inh
COCCN=C1Nc2ccccc2NC12CCCN(C(=O)c1ccccc1C)C2 (centres undefined)	5.3	-3.4
O=C(Cn1cnc([N+](=O)[O-])n1)Nc1cc(Oc2cccnc2)cc([N+](=O)[O-])c1	6.0	2.4
O=C(O)[C@H]1CC=C[C@H]2CCN(Cc3ccc(Cl)c(Cl)c3)C(=O)[C@@H]12	34.8	-8.4
CC12CCC(CC1N)C2 (centres undefined)	54.5*	22.4
CC1CN(C2=NC(=O)/C(=C/c3cn[nH]c3-c3ccccc3)S2)CC(C)O1 (centres undefined)	3.0	65.7*
O=C(CSc1nnc(-c2ccco2)n1-c1ccccc1)Nc1ccccc1	13.6	4.4
COc1ccc(CN2COc3ccc4c(c3C2)OC(=Cc2ccco2)C4=O)cc1OC	53.1*	-14.9
Cc1ccc(C(=O)N2CCC(c3nc4cccnc4n3C)C2)cc1F (centres undefined)	2.0	0.3
COc1cc([N+](=O)[O-])ccc1NC(=O)c1oc(=O)c2ccccc2c1-c1ccccc1	7.0	-2.2
O=C1OC(c2ccccc2)=N/C1=C/c1ccc(-c2ccc(Cl)c(C(=O)O)c2)o1	20.0	-2.2
C1=CC2CC1CC21COC(c2ccc3oc4ccccc4c3c2)OC1 (centres undefined)	-17.1	.
O=C(NCCOc1ccc2nnc(-c3ccccc3)n2n1)c1ccccc1C(F)(F)F	8.5	-5.6
CC1CCCCC12NC(=O)N(CC(=O)NC1CCCCC1)C2=O (centres undefined)	-5.5	-10.9
Cc1ccc(CNC(=O)N2CCN(Cc3nc4cccnc4n3-c3ccccc3)CC2)cc1	9.4	0.5
NC(=S)NN=Cc1ccccc1	.	-9.5
O=C(C1CCN(c2nnc(-c3ccccc3)o2)CC1)N1CCCCC1	-2.2	-6.6
Cc1cc(C)cc(-n2cc(-c3ccc4c(c3)OCO4)[nH]c2=O)c1	39.0	11.2
CCc1ccccc1NC(=O)C1CC(=O)N(CCc2c[nH]c3ccc(F)cc23)C1 (centres undefined)	6.1	-2.7
O=C(NCCn1nc(-c2cccs2)ccc1=O)c1ccc2ncsc2c1	-5.7	-15.0
COc1ccc(S(=O)(=O)Nc2ccc(Oc3ccc(C)nn3)cc2)cc1Cl	-8.5	-4.0
Nc1ccccc1C(=O)Nc1c(Cl)cccc1Cl	-1.9	-4.6
O=C(Nc1nc2c(s1)CN(C(=O)COc1ccccc1)CC2)c1cnccn1	9.1	10.7
O=C(NCc1cccc(F)c1)C1c2ccccc2CCN1C(=O)c1ccccc1 (centres undefined)	7.2	-3.5
CC(C)CNC(=O)c1ccccc1NC(=O)c1cccs1	4.8	-3.9
CCN(CC)c1ccc(NS(=O)(=O)c2cccc3nsnc23)c(C)c1	54.0*	-3.9
SMILES	mHTT-CaM PPI inh	Pf apPOL inh
CC1CCCCC1NC(=O)Nc1cn(C)c2ccccc12 (centres undefined)	-10.3	-0.9
COc1ccccc1N(CC(O)COc1ccc(C)cc1)S(=O)(=O)c1ccccc1 (centres undefined)	52.3*	-0.3
Cc1ccc(CN2C(=O)C(=O)c3cc(Br)ccc32)cc1	51.0*	-0.2
Cc1ccccc1C1CCC2(CC1)CCN(CC[C@@H](O)c1ccccc1)C2=O (some centres undefined)	53.3*	-8.6
O=C(NC(Nc1ccc(Br)cc1)C(Cl)(Cl)Cl)c1cccc([N+](=O)[O-])c1 (centres undefined)	96.0*	-5.6
CC1(C)CC2CC(C)(CN2C(=O)/C(=C/c2ccco2)NC(=O)c2ccc(Cl)cc2)C1 (centres undefined)	62.0*	-0.5
CC1(C)CC(C)(c2ccc(Cl)cc2)c2ccccc2N1 (centres undefined)	85.0*	-9.8
C#CCNC(=O)C1CC(=O)N(c2ccc(C)cc2)C1 (centres undefined)	0.5	-1.2
CCNC(=O)C1CCN(c2nc3ccc(-c4ccc(OC)cc4)nc3s2)CC1	62.0*	7.0
N#Cc1c(C(F)(F)F)cc(-c2cccs2)nc1SCC(=O)Nc1ccc(C(N)=O)cc1	-9.0	-3.0
Cc1nc2c(C(=O)NCCc3ccc(Cl)cc3)cnn2c(C)c1Cc1ccc(F)cc1	80.0*	-8.5
CCCCOc1ccc(Nc2cc(C)nc3ccc(OC)cc23)cc1	60.8*	-10.1
CCN1CCN(S(=O)(=O)c2ccc3nc(-c4ccccc4)[nH]c3c2)CC1	0.0	-6.7
COc1cccc(CN2C(=O)c3ccccc3C2C(=O)NC2CCCCCCC2)c1 (centres undefined)	6.0	-15.1
COc1ccc(CNC(=O)c2cc3c(n2C)CCN(Cc2ccccc2)C3)cc1OC	44.3	2.0
CCCN(CCC)CCNC(=O)c1c(C)cc(=O)oc1C	25.0	-11.8
COc1cc(O)c(C(CCN2CCN(c3ccccc3)CC2)c2ccc(N(C)C)cc2)c(OC)c1 (centres undefined)	97.3*	-1.7
CC1=NN(c2ccc(S(N)(=O)=O)cc2)C(=O)/C1=C/c1ccc(O)cc1	27.0	1.1
C1CN(c2nc(-c3nn[nH]n3)nc(N3CCOCC3)n2)CCO1	-0.4	-0.6
O=C(Nc1ccccc1F)C(NS(=O)(=O)c1cccs1)c1ccccc1 (centres undefined)	3.0	-4.9
CCN(CC)c1ccc(NC(=O)COc2ccccc2OC)cc1	56.4*	-3.0
C=C(C)CN(CC)Cc1cc(OC)c(O)c([N+](=O)[O-])c1	0.8	-4.1
CCOc1ccc(C(=O)Nc2ccc(-n3nncc3-c3ccccc3)cc2)cc1OCC	20.0	-2.6
COc1ccc(OC)c(CN2CCc3nc(Nc4ccc5c(c4)OCCO5)ncc3C2)c1	50.0*	3.8
COc1ccc(NC(=O)C2CCN(c3cc(=O)n(C)c(=O)n3C)CC2)c(OC)c1	43.8	4.8
SMILES	mHTT-CaM PPI inh	Pf apPOL inh
COc1cc(OC)cc(C(=O)Nc2c3c(nn2-c2ccccc2C)CSC3)c1	37.0	-7.7
CN1c2cc(C(=O)N3CCN(c4ccccc4Cl)CC3)ccc2C(=O)N2CCCCC21 (centres undefined)	2.3	2.6
COc1ccc(NC2=C(C)C(=O)CC2)cc1	-3.2	-2.0
CC(=O)Nc1sc2c(c1C(=O)Nc1c(C)cccc1C)CCCCC2	-5.5	2.1
Cc1ccc(C)c(N2CCN(C(=O)C3CCC3)CC2)c1	0.0	-3.8
COCCn1cnc2sc(C(=O)Nc3cc(Cl)c(OC)cc3OC)c(C)c2c1=O	21.0	-4.9
Cc1ccc(S(=O)(=O)N2CCN(S(=O)(=O)c3ccccc3[N+](=O)[O-])C2)cc1	1.0	-1.0
O=S(=O)(Nc1cc(Cl)cc(Cl)c1)c1ccc(Cl)cc1	-23.9	.
COc1ccc(NS(=O)(=O)C2CCS(=O)(=O)C2)cc1 (centres undefined)	5.0	99.8*
COc1cc(/C=C2/C(=O)N(c3ccc(Cl)c(Cl)c3)N=C2C)cc(OC)c1OC	14.0	-4.5
Cc1ccc(C)c(S(=O)(=O)N=C2C=CC(=O)C(Br)=C2)c1	65.0*	-1.6
CCc1c(C)c(C#N)c2nc3ccccc3n2c1NCCOC	-3.0	-0.3
COc1cc(C(CC(=O)N2CCN(c3ccccc3)CC2)c2c(OC)cc(OC)c3ccc(=O)oc23)cc(OC)c1OC (centres undefined)	71.0*	-3.0
C=CCn1c(SCC(=O)O)nnc1-c1cccs1	50.2*	-5.4
